Assay outcomes deposited in PubChem by The Scripps Research Institute Molecular Screening Center.
Only some compounds are listed: those with a hit (about 4.8% of all), similar ones and a draw of the others.
hgDAF12 agonist – activates the H. glycines DAF-12 receptor ligand-binding domain | 1.8% of 370,000 active | activation, % at 6.8 µM | HEK293 GAL4-hgDAF12 UAS-luciferase reporter, agonist luminescence; normalized to butyrate control;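 active = activation above a cutoff set at the mean of all screened compounds plus 3 SD, cut at about 10% in these data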
DAX1 inh-1 – inhibitors of human orphan nuclear receptor DAX1 (NR0B1) | HEK293 Gal4-DAX1 luciferase reporter, luminescence | inhibition, % at 6.75 µM | 0.99% of 340,000 active;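 active = inhibition above the mean over all tested compounds plus 3 SD, cut at about 4.2% in these data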;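 also: inhibition shows as a rise in luminescence from relieved DAX1 repression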
Target sequence (P51843 207-470 limits assumed): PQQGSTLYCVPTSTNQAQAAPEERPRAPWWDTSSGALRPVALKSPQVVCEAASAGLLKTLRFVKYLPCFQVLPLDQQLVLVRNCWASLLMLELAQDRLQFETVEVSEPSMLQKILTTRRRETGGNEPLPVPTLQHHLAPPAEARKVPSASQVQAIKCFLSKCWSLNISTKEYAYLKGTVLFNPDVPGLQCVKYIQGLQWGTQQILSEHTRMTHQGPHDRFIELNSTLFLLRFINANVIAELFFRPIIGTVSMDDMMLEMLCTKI
DAX1 inh-2 – DAX1 (NR0B1) inhibition, primary screen; HEK293T StAR-luciferase reporter, SF-1/DAX-1 repression relief; inhibition, % at 6.8 µM; 1.1% of 370,000 active;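 active = inhibition above the mean over all tested compounds plus 3 SD, cut at about 3.6% in these data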;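 also: higher inhibition means more luminescence from relief of DAX-1 repression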
SMARCA2 activ – increases SMARCA2 function in MMTV reporter cells; MG213 cells, MMTV-luciferase reporter, dexamethasone, overnight; activation, % at 9.1 µM; 1% of 370,000 active; AID 652017; in the data active = activation above about 7.8%
ssDAF-12 act – S. stercoralis DAF-12 activation, primary screen; HEK293 ssDAF-12/GRIP1 lit1-tk-luc reporter, luminescence; % of 3 µM dafachronic acid response; activation, % at 6.8 µM; 1% of 370,000 active; AID 652126;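 active = activation above the mean over all tested compounds plus 3 SD, cut at about 0.9% in these data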
hcDAF12 agonist – activates DAF-12 receptor from parasite H. contortus. activation, % at 6.8 µM. HEK293 hcDAF-12 lit1-tk-luc reporter, luminescence; 0% DMSO, 100% Δ7-dafachronic acid. 1.4% of 370,000 active;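 active = activation above the mean of all tested compounds plus 3 SD, cut at about 5.5% in these data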
SMARCA2 conf – confirmation of SMARCA2 (BRM) function activators; MG213 cells, MMTV-luciferase with dexamethasone, luminescence, overnight; MG213 cells expressing E1A, Rb sequestered; DMSO wells 0%, reference activator 100%; activation, % at 9.1 µM; AID 652260; 30% of 3,500 active; shares compounds with SMARCA2 activ;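 active = activation above its plate's cutoff, the mean activation of tested wells plus 3 SD, cut at about 7.9% in these data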
VP16 Luc act – GAL4-VP16 reporter activation counter-screen. 41% of 3,500 active. HEK293 GAL4-VP16 pG5luc reporter, luciferase luminescence; scaled: DMSO wells 0%, SAHA wells 100%. shares compounds with SMARCA2 activ. activation, % at 9.1 µM;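 active = activation above the solvent-only control well mean plus 3 SD, averaged across control plates, cut at about 5.2% in these data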
Of the large screens only hits and unclear results are named; the others gave an inactive call (follow-up assays come after a bar, where shown).

COc1ccc(/C=N/NC(=O)CN2CCCC2)cc1	none
Cc1ccc(NC(=O)C2CCCN(c3ncccn3)C2)cc1C (stereo unspecified)	SMARCA2 activ 15 | SMARCA2 conf inactive | VP16 Luc act 7.0
CCN(CC)CCNC(=S)Nc1ccc2nc(N3CCCC3)cc(C)c2c1	SMARCA2 activ 9.6 | SMARCA2 conf 15.3 | VP16 Luc act inactive
CCN(CC)S(=O)(=O)c1ccc(NN=c2c(=O)c3ccccc3c2=O)cc1	none
S=C(c1cccs1)N1CCCC1	none
COC(=O)c1ccc2nc(-c3ccc(F)cc3)c(Cc3ccccc3C(F)(F)F)n2c1	SMARCA2 activ 9.1 (no result: DAX1 inh-1) | SMARCA2 conf inactive | VP16 Luc act inactive
O=C(NCCc1ccc(F)cc1)C1CCN(C(=O)Nc2ccccc2)CC1	SMARCA2 activ 8.0 | SMARCA2 conf inactive | VP16 Luc act inactive
O=C(O)c1ccccc1C1Nc2ccccc2C(=O)N1CCCN1CCOCC1 (stereo unspecified)	SMARCA2 activ 11.6 (no result: DAX1 inh-1) | SMARCA2 conf inactive | VP16 Luc act inactive
CC(C)(CO)NCC(O)COc1ccc2c(c1)CCC2 (stereo unspecified)	none
O=C(Nc1nc2ncccn2c1-c1ccc(C(F)(F)F)cc1)c1ccc(F)cc1	none (no result: DAX1 inh-1)
COc1ccccc1C(=O)Nc1ccc2c(c1)nc1n2CCSC1	SMARCA2 activ 8.9 | SMARCA2 conf 14.7 | VP16 Luc act 5.6
COc1ccccc1/C=C/c1nc2ccccc2c(=O)o1	SMARCA2 activ 10 | SMARCA2 conf inactive | VP16 Luc act 12
Cc1cc(C(=O)Nc2ccccc2)oc1C	SMARCA2 activ 9.0 | SMARCA2 conf inactive | VP16 Luc act 11.3
O=C(Cc1ccccc1)NC1CCCCC1	none (no result: DAX1 inh-1)
C/C(CC(=O)Nc1ccc2c(c1)OCO2)=N\NC(=O)c1ccccc1N	SMARCA2 activ 16.8 (no result: DAX1 inh-1) | SMARCA2 conf inactive | VP16 Luc act inactive
CCCNc1nc(Cl)nc(NCc2cccnc2)n1	none
CSc1nsc(SCC(=O)Nc2ccccc2)n1	SMARCA2 activ 8.8 | SMARCA2 conf inactive | VP16 Luc act inactive
COc1ccc(-c2cc(C(=O)NCC(c3ccccc3)N(C)C)c3ccccc3n2)cc1OC (stereo unspecified)	none
Cc1ccc(NC(=O)C2CCCN2c2nn3c(=O)cc(C)nc3s2)cc1 (stereo unspecified)	none
NC(=O)c1c(NC(=O)c2cccnc2)sc2c1CCCCC2	none
O=c1c2ccccc2sc2ccc(Cl)cc12	none
CCN(CC(=O)Nc1cccc(OC)c1)C(=O)c1ccc(C)s1	SMARCA2 activ 8.2 | SMARCA2 conf inactive | VP16 Luc act inactive
O=C(c1ccc(-c2cc(Cl)ccc2Cl)o1)N1CCOCC1	SMARCA2 activ 8.8 | SMARCA2 conf inactive | VP16 Luc act inactive
Cc1ccc(OCC(O)CN2CCOCC2)c(C)c1 (stereo unspecified)	SMARCA2 activ 8.3 | SMARCA2 conf inactive | VP16 Luc act inactive
CCSc1nnc(NC(=O)c2cccnc2)s1	none
CC(C)C[C@H]1COc2cccc(F)c2S(=O)(=O)N1Cc1cn(CC2CCCCC2)nn1	none (no result: DAX1 inh-1)
Cc1cccc(C(=O)NNC(=O)c2ccccc2C)c1	none
COc1cnn(-c2ccccc2)c(=O)c1N(C)C	none
O=S1(=O)CC(N2CCN(CCO)CC2)CN1Cc1ccc(F)cc1 (stereo unspecified)	SMARCA2 activ 8.1 (no result: DAX1 inh-1) | SMARCA2 conf inactive | VP16 Luc act inactive
CCCNC(=O)C1(C)CCN(Cc2cc3ccccc3o2)C1 (stereo unspecified)	none (no result: DAX1 inh-1)
COc1ccc(NC(=O)NCc2ccc3c(c2)OCO3)cc1	none
O=C(/C=C/Sc1ccccc1)c1ccc(Cl)cc1	SMARCA2 activ 8.1 | SMARCA2 conf inactive | VP16 Luc act 6.4
CC1CN(C(=O)Cn2cc(S(=O)(=O)CC(=O)N(C)c3ccccc3)c3ccccc32)CC(C)O1 (stereo unspecified)	none
COc1ccc(CCNc2ncccc2C#N)cc1OC	SMARCA2 activ 10.0 | SMARCA2 conf inactive | VP16 Luc act 9.6
Cc1ccc(CNC(=O)c2ccccc2NC(=O)CN2CCN(C)CC2)cc1	none
COc1cc(OC)c(OC)cc1CNC(=O)c1ccc(S(=O)(=O)N2CCCCC2)cc1	none
COc1ccc(-c2nc(C#N)c(NCC3CCCO3)o2)cc1 (stereo unspecified)	SMARCA2 activ 10 | SMARCA2 conf 9.7 | VP16 Luc act inactive
O=C(OCc1nc2ccccc2s1)c1cc2ccccc2oc1=O	SMARCA2 activ 8.2, ssDAF-12 act 0.9, hcDAF12 agonist 6.2 (no result: DAX1 inh-1) | SMARCA2 conf inactive | VP16 Luc act 9.1
O=C(CSc1cn(CC(=O)N2CCOCC2)c2ccccc12)N1CCOCC1	none
CC(=O)c1sc(NC(=O)CCS(=O)(=O)c2ccccc2)nc1C	SMARCA2 activ 11 | SMARCA2 conf 7.8 | VP16 Luc act inactive
CC(C)NS(=O)(=O)c1ccc(NC(=O)C(C)OC(=O)CCC2CCCCC2)cc1 (stereo unspecified)	none
O=C(Nc1ccc(NC(=O)C2CC2)nc1)c1ccccc1F	SMARCA2 activ 8.6 | SMARCA2 conf inactive | VP16 Luc act 5.3
COc1ccc(-c2noc(-c3ccc4c(c3)OCO4)n2)cc1	SMARCA2 activ 14 | SMARCA2 conf 15 | VP16 Luc act 9.3
CN(C)c1ccc(CNn2cnnc2SCc2ccc(F)cc2)cc1	none
CCOc1cc2c(cc1OCC)C(c1ccc(F)cc1)NCC2 (stereo unspecified)	none
COC(=O)C1=C(C)N(C)C(=O)NC1c1ccc(C)cc1 (stereo unspecified)	none
Cc1csc(NC(=O)c2ccc(S(C)(=O)=O)cc2)n1	none
O=S(=O)(c1ccc(F)cc1)N1CCN(c2nc(-c3ccc(F)cc3)cs2)CC1	none
CCOC(=O)C1CCCN(c2c(Nc3cc(C)cc(C)c3)c(=O)c2=O)C1 (stereo unspecified)	none
